# Measured values reported in PubChem BioAssay (EPA / NIEHS).
# Records with an inconclusive call do not appear. Activity calls are given as the source filed them. The calls were made as follows: active = hit-call score of the fitted dose curve at least 0.9, where 1 is the maximum; inconclusive = response in the unintended direction; inactive = score below 0.9.
# Legend:
# [1] = ACEA_AR_agonist_AUC_viability: ACEA Biosciences xCELLigence Real-Time Cell Analysis on Androgen Receptor Agonism for Viability (AID 2283775);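 as to AC50: viability read 80 hours after compound addition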
# Summary of the method: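 Real-time impedance tracking of 22Rv1 growth, readings every 5 min for 5 h then hourly; area-under-curve viability endpoint at 80 hours, relative to DMSO. Compounds at eight concentrations, 1:4 steps, top 100 uM, n = 2.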
# [2] = ACEA_AR_antagonist_AUC_viability: ACEA Biosciences xCELLigence Real-Time Cell Analysis on Androgen Receptor Antagonism for Viability (AID 2283776);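 also: 22Rv1 human prostate cancer cells growing on impedance electrode plates; hits lower the growth signal relative to DMSO meaning cytotoxicity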
# Summary of the method: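 Impedance read-out (RT-CES): area under growth curve at 80 h post-dose, loss of signal scored vs DMSO baseline. 22Rv1 cells; 8-pt 1:4 series, top 100 uM final, ≤0.5% DMSO; biological duplicate.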
# [3] = biological target: Luciferin 4-monooxygenase (Photinus pyralis) (UniProt P08659); assay: CCTE_Simmons_QuantiLum_inhib_2: CCTE's Firefly Luciferase Inhibition Assay, Simmons Lab (AID 2283767);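 as to AC50: potency for inhibitors that lower luciferase luminescence relative to DMSO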
# Summary of the method: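 Cell-free recombinant firefly luciferase (5 ng/well) in 200mM potassium phosphate with 1 mg/ml BSA, 30 min at 37C with 8 concentrations from 5 nM to 87.5 uM [final], 0.5% DMSO. Luminescence read after D-luciferin (150uM)/dATP (147uM) reagent injection, pH 7.8; triplicates.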
# [4] = ACEA_ER_AUC_viability: ACEA Biosciences xCELLigence Real-Time Cell Analysis on Estrogen Receptor Agonism for Viability (AID 2283782);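 also: continuous compound exposure with impedance area under curve over 80 h; hit means loss of impedance signal meaning reduced cell growth or viability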
# Summary of the method: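 T47D cells preconditioned in phenol red-free RPMI with charcoal-stripped FBS, then dosed with 8-point 1:4 series from 100 uM (up to 0.5% DMSO). Impedance monitored up to ~80 h; area-under-curve loss versus DMSO taken as viability.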
# [5] = STM_H9_NormalizedViability: Cytotoxicity Assessment at 120 hours in the Stemina devTOX quickPredict H9 human embryonic stem cell (hESC)-based Assay (AID 2283784)
# Summary of the method: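 Pluripotent H9 hESCs were exposed, with chemical and media replaced every 24 h. Viability was read by CellTiter-Fluor fluorescence, background-corrected and normalized to the 0.1% DMSO neutral control per plate. Loss of signal was fitted.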
# AR (gene 367) [6] = biological target: AR (gene 367) (UniProt P10275); assay: ACEA_AR_antagonist_80hr: ACEA Biosciences xCELLigence Real-Time Cell Analysis on Androgen Receptor Antagonism for Proliferation (AID 2283787);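 also: 22Rv1 human prostate cancer cells with growth followed by electrical impedance; hits lower the impedance growth signal relative to DMSO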
# Summary of the method: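 22Rv1 cells in assay medium, growth tracked by electrical impedance; compounds eight-point 1:4 dilutions from 100 uM final, duplicate plates. Endpoint at 80 h; loss of signal versus DMSO.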
# [7] = test system: chicken Androgen Receptor (AR), gene 422165; assay: ATG_chAR_XSP1: Attagene TRANS-FACTORIAL Multi-Species (XSP1) HepG2 Assay for chicken Androgen Receptor (AR) (AID 2283768)
# Summary of the method: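 HepG2 cells transiently transfected with multiplexed GAL4-UAS reporter units expressing chimeric chicken AR-Gal4; 3 nM 6-alpha-fluorotestosterone for partial AR stimulation; 24 h after dosing, reporter mRNA by RT-PCR and capillary electrophoresis, gain-of-signal versus DMSO.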
# [8] = biological target: zebrafish Estrogen Receptor (ESR1), esr1 (gene 259252) (UniProt P57717); assay: ATG_zfER1_XSP1: Attagene TRANS-FACTORIAL Multi-Species (XSP1) HepG2 Assay for zebrafish Estrogen Receptor (ESR1) (AID 2283772)
# Summary of the method: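 HepG2 cells were transiently transfected with multiplexed GAL4-UAS reporter units driven by chimeric NR-GAL4 proteins, dosed for 24 h with 3 nM 6-alpha-fluorotestosterone present, and reporter mRNA quantified by RT-PCR and capillary electrophoresis versus DMSO.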
# [9] = test system: zebrafish Estrogen Receptor (ESR2B), gene 317733; assay: ATG_zfER2b_XSP1: Attagene TRANS-FACTORIAL Multi-Species (XSP1) HepG2 Assay for zebrafish Estrogen Receptor (ESR2B) (AID 2283773)
# Summary of the method: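 HepG2 cells transiently transfected with GAL4-UAS reporter units for chimeric zebrafish ER2b-Gal4, with 3 nM 6-alpha-fluorotestosterone present; reporter mRNA measured 24 h after dosing by RT-PCR and capillary electrophoresis, gain versus DMSO.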
# [10] = test system: frog Estrogen Receptor (ESR2), gene 100174814; assay: ATG_frER2_XSP1: Attagene TRANS-FACTORIAL Multi-Species (XSP1) HepG2 Assay for frog Estrogen Receptor (ESR2) (AID 2283774)
# Summary of the method: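 HepG2 cells transiently transfected with GAL4-UAS reporter units expressing chimeric frog ER-Gal4; 3 nM 6-alpha-fluorotestosterone present. After 24 h dosing, reporter mRNA quantified by RT-PCR and capillary electrophoresis; gain-of-signal fitted relative to DMSO.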
# [11] = test system: frog Estrogen Receptor (ESR1), gene 398734; assay: ATG_frER1_XSP1: Attagene TRANS-FACTORIAL Multi-Species (XSP1) HepG2 Assay for frog Estrogen Receptor (ESR1) (AID 2283777)
# Summary of the method: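 HepG2 cells transiently transfected with frog ER–GAL4 chimera and GAL4-UAS reporter, with 3 nM 6-alpha-fluorotestosterone present; 24 h dosing, reporter mRNA quantified by RT-PCR and capillary electrophoresis, gain of signal versus DMSO.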
# [12] = test system: zebrafish Estrogen Receptor (ESR2A), gene 317734; assay: ATG_zfER2a_XSP1: Attagene TRANS-FACTORIAL Multi-Species (XSP1) HepG2 Assay for zebrafish Estrogen Receptor (ESR2A) (AID 2283778)
# Summary of the method: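 HepG2 cells transiently transfected with GAL4-UAS reporter units driven by a zebrafish ESR2A–Gal4 chimera; 24 h compound exposure with 3 nM 6-alpha-fluorotestosterone present. Reporter mRNA measured by RT-PCR with fluorescent capillary electrophoresis, fitted positive versus DMSO.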
# [13] = biological target: chicken Estrogen Receptor (ESR1), ESR1 (gene 396099) (UniProt P06212); assay: ATG_chERa_XSP1: Attagene TRANS-FACTORIAL Multi-Species (XSP1) HepG2 Assay for chicken Estrogen Receptor (ESR1) (AID 2283779)
# Summary of the method: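 HepG2 cells transiently transfected with GAL4-UAS reporter units for chimeric chicken ERα-Gal4, dosed 24 h with 3 nM 6-alpha-fluorotestosterone present. Reporter mRNA by RT-PCR and capillary electrophoresis; gain-of-signal fit versus DMSO.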
# [14] = biological target: Estrogen receptor (Homo sapiens) (UniProt P03372); assay: ATG_hERa_XSP1: Attagene TRANS-FACTORIAL Multi-Species (XSP1) HepG2 Assay for human Estrogen Receptor (ESR1) (AID 2283780)
# Summary of the method: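 HepG2 cells transiently transfected with GAL4-UAS reporter units and chimeric NR-Gal4 constructs; 24 h after dosing, reporter mRNA quantified by RT-PCR and capillary electrophoresis. Medium contained 3 nM 6-alpha-fluorotestosterone; activity fitted as gain-of-signal versus DMSO.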
# [15] = test system: turtle Estrogen Receptor (ESR1), gene 101933533; assay: ATG_trERa_XSP1: Attagene TRANS-FACTORIAL Multi-Species (XSP1) HepG2 Assay for turtle Estrogen Receptor (ESR1) (AID 2283781)
# Summary of the method: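 Turtle ERa as a GAL4 chimera in transiently transfected HepG2 cells; reporter mRNA quantified 24 h after dosing by RT-PCR and capillary electrophoresis. 3 nM 6-alpha-fluorotestosterone present; gain of signal versus DMSO.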
# [16] = test system: turtle Androgen Receptor (AR), gene 101947425; assay: ATG_trAR_XSP1: Attagene TRANS-FACTORIAL Multi-Species (XSP1) HepG2 Assay for turtle Androgen Receptor (AR) (AID 2283786)
# Summary of the method: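 HepG2 cells transiently transfected with a turtle AR–GAL4 chimera and GAL4-UAS reporter, co-treated with 3 nM 6-alpha-fluorotestosterone for partial stimulation. Reporter mRNA is quantified at 24 h by RT-PCR and capillary electrophoresis, gain-of-signal versus DMSO.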
# AR (gene 367) [17] = biological target: AR (gene 367) (UniProt P10275); assay: ACEA_AR_agonist_80hr: ACEA Biosciences xCELLigence Real-Time Cell Analysis on Androgen Receptor Agonism for Proliferation (AID 2283783);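 also: hits increase impedance growth signal above DMSO baseline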
# Summary of the method: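 Proliferation of 22Rv1 prostate cancer cells tracked by electrical impedance, endpoint taken at 80 hours after dosing. Eight-point 1:4 dilutions from 100 uM maximum final, duplicate; testosterone and MG132 as positive controls, assay media as negative.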
# [18] = ArunA_NOG_NeuritesPerNeuron: ArunA Biomedical's Neurite Outgrowth (NOG) Assay for Neurites Per Neuron (AID 2283758)
# Summary of the method: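 Differentiated human H9-derived neurons exposed to chemicals for 48 h from seeding, then stained with Hoechst and βIII-tubulin/DyLight 488. Automated imaging counted neurites (processes >10 um) per valid neuron; loss of signal versus DMSO scored.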
# [19] = ArunA_NOG_NeuriteLength: ArunA Biomedical's Neurite Outgrowth (NOG) Assay for Neurite Length (AID 2283757)
# Summary of the method: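 Differentiated human H9-derived neurons were exposed for 48 h from seeding, then stained with Hoechst and βIII-tubulin. Automated high-content imaging gave total neurite length per valid neuron, counting processes >10 um. Loss of signal was scored versus DMSO.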
# [20] = test system: zebrafish Androgen Receptor (AR), gene 100005148; assay: ATG_zfAR_XSP1: Attagene TRANS-FACTORIAL Multi-Species (XSP1) HepG2 Assay for zebrafish Androgen Receptor (AR) (AID 2283771)
# Summary of the method: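 HepG2 cells were transiently transfected with a zebrafish AR-GAL4 reporter system and partially stimulated with 3 nM 6-alpha-fluorotestosterone. Reporter mRNA was measured after 24 h dosing by RT-PCR with capillary electrophoresis, and gain-of-signal was fitted relative to DMSO.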
# AR (gene 367), sequence (P10275 whole entry, looked up): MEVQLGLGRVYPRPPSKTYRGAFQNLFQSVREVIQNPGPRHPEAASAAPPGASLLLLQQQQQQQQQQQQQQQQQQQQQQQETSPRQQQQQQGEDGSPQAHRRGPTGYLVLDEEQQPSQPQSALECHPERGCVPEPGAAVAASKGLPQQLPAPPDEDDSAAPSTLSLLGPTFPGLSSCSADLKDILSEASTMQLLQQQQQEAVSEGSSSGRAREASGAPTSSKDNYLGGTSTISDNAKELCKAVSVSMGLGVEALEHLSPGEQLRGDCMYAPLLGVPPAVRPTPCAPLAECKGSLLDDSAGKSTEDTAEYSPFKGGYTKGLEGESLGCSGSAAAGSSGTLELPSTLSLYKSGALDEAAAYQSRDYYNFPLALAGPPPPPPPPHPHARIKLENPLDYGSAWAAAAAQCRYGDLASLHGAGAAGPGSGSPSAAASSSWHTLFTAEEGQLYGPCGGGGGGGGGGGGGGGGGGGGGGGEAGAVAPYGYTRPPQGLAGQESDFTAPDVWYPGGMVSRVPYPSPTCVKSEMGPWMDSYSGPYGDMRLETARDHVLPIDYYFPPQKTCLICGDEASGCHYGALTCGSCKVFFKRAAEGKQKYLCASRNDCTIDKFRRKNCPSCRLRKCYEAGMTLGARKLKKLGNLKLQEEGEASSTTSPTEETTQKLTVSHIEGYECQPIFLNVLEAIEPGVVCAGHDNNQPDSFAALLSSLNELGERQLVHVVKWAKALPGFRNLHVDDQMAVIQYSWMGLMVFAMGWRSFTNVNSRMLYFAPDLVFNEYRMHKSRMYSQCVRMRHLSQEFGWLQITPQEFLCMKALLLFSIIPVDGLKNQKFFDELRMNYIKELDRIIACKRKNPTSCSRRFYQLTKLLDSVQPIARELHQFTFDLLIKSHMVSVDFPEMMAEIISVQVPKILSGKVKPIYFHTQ
# zebrafish Estrogen Receptor (ESR1), esr1 (gene 259252), sequence (P57717 whole entry, looked up, the tested form may be a part): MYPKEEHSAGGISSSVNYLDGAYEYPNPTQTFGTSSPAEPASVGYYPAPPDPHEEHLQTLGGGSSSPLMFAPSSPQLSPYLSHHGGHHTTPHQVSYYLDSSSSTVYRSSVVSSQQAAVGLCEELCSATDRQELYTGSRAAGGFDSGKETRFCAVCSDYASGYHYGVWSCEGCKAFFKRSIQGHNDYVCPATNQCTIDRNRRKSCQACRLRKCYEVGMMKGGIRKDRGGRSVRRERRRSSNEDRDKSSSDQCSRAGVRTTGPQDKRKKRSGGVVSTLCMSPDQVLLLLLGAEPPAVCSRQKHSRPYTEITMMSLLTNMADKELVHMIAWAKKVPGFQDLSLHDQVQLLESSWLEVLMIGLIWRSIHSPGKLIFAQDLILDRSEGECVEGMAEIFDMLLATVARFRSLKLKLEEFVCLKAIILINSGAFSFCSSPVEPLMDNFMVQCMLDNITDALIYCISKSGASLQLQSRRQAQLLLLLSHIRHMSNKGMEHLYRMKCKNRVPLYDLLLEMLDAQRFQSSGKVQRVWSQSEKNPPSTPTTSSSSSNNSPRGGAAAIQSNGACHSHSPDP
# Estrogen receptor (Homo sapiens), sequence (P03372 whole entry, looked up, the tested form may be a part): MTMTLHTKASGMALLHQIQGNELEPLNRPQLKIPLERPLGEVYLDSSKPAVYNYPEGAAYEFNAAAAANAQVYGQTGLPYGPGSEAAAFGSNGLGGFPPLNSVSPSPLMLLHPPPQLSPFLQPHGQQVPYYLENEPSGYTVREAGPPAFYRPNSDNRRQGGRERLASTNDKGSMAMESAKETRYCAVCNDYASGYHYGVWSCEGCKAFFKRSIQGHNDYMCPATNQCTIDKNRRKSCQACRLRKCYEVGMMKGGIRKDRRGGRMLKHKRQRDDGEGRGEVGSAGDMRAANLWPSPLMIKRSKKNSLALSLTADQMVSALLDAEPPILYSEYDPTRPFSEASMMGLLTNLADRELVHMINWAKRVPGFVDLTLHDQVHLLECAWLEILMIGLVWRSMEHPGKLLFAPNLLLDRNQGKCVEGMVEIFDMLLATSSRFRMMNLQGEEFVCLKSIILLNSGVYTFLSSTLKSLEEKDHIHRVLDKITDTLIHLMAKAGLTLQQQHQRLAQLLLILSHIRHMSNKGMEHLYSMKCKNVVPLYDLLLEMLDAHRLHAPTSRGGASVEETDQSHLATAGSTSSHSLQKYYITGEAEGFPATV
# chicken Estrogen Receptor (ESR1), ESR1 (gene 396099), sequence (P06212 whole entry, looked up, the tested form may be a part): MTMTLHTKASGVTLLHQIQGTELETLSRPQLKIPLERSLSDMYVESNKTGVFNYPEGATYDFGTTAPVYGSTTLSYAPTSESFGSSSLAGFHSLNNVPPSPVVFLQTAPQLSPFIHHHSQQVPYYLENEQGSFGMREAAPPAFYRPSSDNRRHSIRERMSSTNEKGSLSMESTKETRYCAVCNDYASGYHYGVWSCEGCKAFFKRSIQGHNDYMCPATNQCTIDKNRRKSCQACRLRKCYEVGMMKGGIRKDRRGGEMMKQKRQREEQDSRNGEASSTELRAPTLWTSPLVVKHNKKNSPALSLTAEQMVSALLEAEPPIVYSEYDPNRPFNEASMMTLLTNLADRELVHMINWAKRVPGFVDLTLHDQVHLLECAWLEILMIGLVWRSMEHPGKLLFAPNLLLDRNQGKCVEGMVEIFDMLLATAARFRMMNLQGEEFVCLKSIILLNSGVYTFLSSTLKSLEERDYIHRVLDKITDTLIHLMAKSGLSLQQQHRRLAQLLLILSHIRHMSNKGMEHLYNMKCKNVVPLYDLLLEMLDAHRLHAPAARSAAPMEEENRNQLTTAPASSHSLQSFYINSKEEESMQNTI
# Luciferin 4-monooxygenase (Photinus pyralis), sequence (P08659 whole entry, looked up): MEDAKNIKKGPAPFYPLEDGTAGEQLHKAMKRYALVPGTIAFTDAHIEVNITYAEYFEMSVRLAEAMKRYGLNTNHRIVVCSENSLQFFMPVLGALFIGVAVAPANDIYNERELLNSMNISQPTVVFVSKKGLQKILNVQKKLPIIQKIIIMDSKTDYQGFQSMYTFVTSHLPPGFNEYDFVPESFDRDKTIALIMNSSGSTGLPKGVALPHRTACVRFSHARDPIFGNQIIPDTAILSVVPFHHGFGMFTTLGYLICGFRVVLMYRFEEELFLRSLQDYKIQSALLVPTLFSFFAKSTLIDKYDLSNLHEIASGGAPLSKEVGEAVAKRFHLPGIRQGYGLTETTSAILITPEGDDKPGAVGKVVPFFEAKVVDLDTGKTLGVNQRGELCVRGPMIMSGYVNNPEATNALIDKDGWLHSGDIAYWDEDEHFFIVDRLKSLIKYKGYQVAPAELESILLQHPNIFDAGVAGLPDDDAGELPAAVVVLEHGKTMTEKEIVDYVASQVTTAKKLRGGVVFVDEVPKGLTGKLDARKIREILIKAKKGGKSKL
smiles,measurement,setting,value
N#Cc1c(Cl)cccc1Cl,outcome,[1],inactive
same,outcome,[2],inactive
COC(=O)NC(=S)Nc1ccccc1NC(=S)NC(=O)OC,outcome,[3],inactive
same,AC50,[1],18.3 µM (active)
same,AC50,[2],21.6 µM (active)
Cc1nc(N(C)C)nc(OC(=O)N(C)C)c1C,outcome,[1],inactive
COc1ccc(-c2ccccc2)cc1NNC(=O)OC(C)C,AC50,[3],0.556 µM (active)
same,outcome,[1],inactive
same,outcome,[2],inactive
same,outcome,[4],inactive
same,AC50,[5],45.6 µM (active)
same,outcome,AR (gene 367) [6],inactive
CC1(C)C(C=C(Cl)Cl)C1C(=O)OC(C#N)c1cccc(Oc2ccccc2)c1 (stereo not given),outcome,[7],inactive
same,outcome,[8],inactive
same,AC50,[9],72.5 µM (active)
same,AC50,[10],27.3 µM (active)
same,AC50,[1],73.1 µM (active)
same,outcome,[2],inactive
same,AC50,[11],2.24 µM (active)
same,outcome,[12],inactive
same,outcome,[13],inactive
same,AC50,[14],1.45 µM (active)
same,outcome,[15],inactive
same,outcome,[16],inactive
COP(=S)(OC)SCn1nnc2ccccc2c1=O,outcome,[3],inactive
same,AC50,[1],79.9 µM (active)
same,AC50,[2],64.7 µM (active)
same,outcome,AR (gene 367) [17],inactive
same,AC50,AR (gene 367) [6],83.1 µM (active)
CC(C)C1(C)N=C(c2ncccc2C(=O)O)NC1=O (stereo not given),outcome,[18],inactive
same,outcome,[1],inactive
same,outcome,[2],inactive
same,outcome,[5],inactive
CCOc1nc(F)cc2nc(S(=O)(=O)Nc3c(Cl)cccc3Cl)nn12,outcome,[3],inactive
same,outcome,[1],inactive
COCc1cnc(C2=NC(C)(C(C)C)C(=O)N2)c(C(=O)O)c1 (stereo not given),outcome,[19],inactive
same,outcome,[4],inactive
same,outcome,AR (gene 367) [17],inactive
same,outcome,[5],inactive
COC(=O)NS(=O)(=O)c1ccc(N)cc1,AC50,[3],0.149 µM (active)
same,outcome,[2],inactive
same,outcome,[4],inactive
CC(C)NC(=O)N1CC(=O)N(c2cc(Cl)cc(Cl)c2)C1=O,outcome,[7],inactive
same,outcome,[20],inactive
same,outcome,[8],inactive
same,AC50,[9],100 µM (active)
same,AC50,[10],100 µM (active)
same,AC50,[1],11.2 µM (active)
same,AC50,[11],100 µM (active)
same,outcome,[12],inactive
same,outcome,[13],inactive
same,AC50,[14],10.3 µM (active)
same,AC50,[15],41.4 µM (active)
same,outcome,[4],inactive
COCC(=O)N(c1c(C)cccc1C)C(C)C(=O)OC (stereo not given),outcome,[1],inactive
Clc1nc(Cl)nc(Nc2ccccc2Cl)n1,AC50,[3],8.85 µM (active)
same,outcome,[1],inactive
same,outcome,[2],inactive
CCN(CC)C(=O)C(C)Oc1cccc2ccccc12 (stereo not given),AC50,[3],0.000739 µM (active)
same,outcome,[8],inactive
same,AC50,[9],27.1 µM (active)
same,AC50,[10],27.4 µM (active)
same,outcome,[1],inactive
same,outcome,[2],inactive
same,AC50,[11],24.8 µM (active)
same,AC50,[12],25.8 µM (active)
same,outcome,[13],inactive
same,outcome,[14],inactive
same,AC50,[15],5.99 µM (active)
same,outcome,[5],inactive
